Screens (PubChem)
Only some compounds are listed: those with a hit (about 0.9% of all), similar ones and a draw of the others.
SRC3 TRFRET art: TR-FRET artefact, counter-screen to PPARgamma/SRC-3 agonist assay; PPARgamma/SRC-3 format; hits give high values; TR-FRET ratio at 8 µM; hit rate 0.39% among 99,000; AID 1048
SRC1 TRFRET art: TR-FRET artefact, counter-screen to PPARgamma/SRC-1 agonist assay; TR-FRET detection artefact counter-screen, emission ratio; hits give high values; TR-FRET ratio at 8 µM; hit rate 0.34% among 99,000; in the data active = TR-FRET ratio above about 2300
SRC2 TRFRET art: TR-FRET artefact, counter-screen to PPARgamma/SRC-2 agonist assay; hits give high values; hit rate 0.4% among 200,000; TR-FRET ratio at 8 µM; AID 1049
PPARg SRC-3 ag: agonists of human PPARgamma SRC-3 coactivator recruitment; biochemical PPARgamma/SRC-3 coactivator recruitment assay; AID 731; hit rate 0.26% among 200,000; activation, % at 8 µM; P37231; in the data active = activation above about 23%;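 also: 0% = DMSO and 100% = reference agonist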
Target sequence (P37231 whole entry, looked up): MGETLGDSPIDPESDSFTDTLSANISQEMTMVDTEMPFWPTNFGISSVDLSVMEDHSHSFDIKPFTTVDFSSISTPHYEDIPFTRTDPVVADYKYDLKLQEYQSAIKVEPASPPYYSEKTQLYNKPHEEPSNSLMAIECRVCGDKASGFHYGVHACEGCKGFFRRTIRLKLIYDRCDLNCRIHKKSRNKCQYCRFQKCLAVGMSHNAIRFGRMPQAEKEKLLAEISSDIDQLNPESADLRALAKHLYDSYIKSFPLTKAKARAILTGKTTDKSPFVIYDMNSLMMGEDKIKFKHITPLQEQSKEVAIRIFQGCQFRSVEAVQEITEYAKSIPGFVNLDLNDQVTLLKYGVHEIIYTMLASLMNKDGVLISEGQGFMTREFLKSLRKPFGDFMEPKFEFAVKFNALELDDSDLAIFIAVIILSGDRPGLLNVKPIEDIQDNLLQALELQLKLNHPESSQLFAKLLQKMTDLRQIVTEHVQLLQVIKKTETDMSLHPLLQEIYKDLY
PPARg SRC2 recr: promotes SRC-2 coactivator recruitment by human PPARgamma; PPARgamma LBD-SRC-2 recruitment, biochemical; activation, % at 8 µM; hit rate 0.34% among 200,000; in the data active = activation above about 22%;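 also: 0% = vehicle and 100% = reference agonist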
PPARg SRC-1 ag: PPARgamma-driven SRC-1 recruitment agonism; hit rate 0.41% among 200,000; activation, % at 8 µM; P37231; PPARgamma-SRC-1 coactivator recruitment biochemical assay; AID 631; in the data active = activation above about 19%;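 also: 0% = DMSO and 100% = reference agonist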
PPARg SRC2 ag: human PPARgamma SRC-2 recruitment agonism, confirmation; shares compounds with PPARg SRC-3 ag; biochemical SRC-2 recruitment by PPARgamma; activation, % at 8 µM; hit rate 52% among 790; AID 1297; in the data active = activation above about 22%;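 also: 0% = vehicle alone and 100% = reference agonist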
PPARg SRC1 conf: human PPARgamma SRC-1 recruitment agonism, confirmation | hit rate 43% among 790 | PPARgamma–SRC-1 coactivator recruitment biochemical assay | shares compounds with PPARg SRC-3 ag | activation, % at 8 µM | AID 1300; in the data active = activation above about 20%;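 also: 0% = vehicle wells and 100% = reference agonist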
PPARg SRC3 ag: confirmation of agonists of SRC-3 recruitment by human PPARgamma | shares compounds with PPARg SRC-3 ag | biochemical PPARgamma-SRC-3 coactivator recruitment, agonist mode | activation, % at 8 µM | hit rate 29% among 790 | AID 1301; in the data active = activation above about 24%;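 also: 0% = vehicle wells and 100% = reference agonist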
The depositor's hits bear a star; x = no result shown. Rule as the data show it, unless noted: active = TR-FRET ratio above about 2000; inactive = the rest.

SMILES	SRC3 TRFRET art	SRC1 TRFRET art	SRC2 TRFRET art	PPARg SRC-3 ag	PPARg SRC2 recr	PPARg SRC-1 ag	PPARg SRC2 ag	PPARg SRC1 conf	PPARg SRC3 ag
CCCCSc1nc(C)cc(C)c1S(=O)(=O)c1ccccc1C	x	x	1616	5	5	2	x	x	x
COc1cccc(C2C3=C(Nc4[nH]n(-c5ccccc5)c(=O)c42)c2ccccc2C3=O)c1 (configuration not stated)	1497	1698	1497	33*	15	22*	54*	54*	56*
Cc1nn(C)c(C)c1NC(=O)CSc1nc(-c2ccccc2Cl)nc2c1cnn2-c1ccccc1	x	x	1882	14	-2	19*	4	-2	-2
COc1ccc(OCC(=O)Nc2cc(-c3nn4c(C)nnc4s3)ccc2C)cc1	x	x	1633	24	-3	28*	21	17	13
CCn1c(=O)cc(SCC(=O)NCCCN2CCC(C)CC2)c2ccccc21	1905	2386*	1872	9	26*	14	21	13	12
CCCCOC(=O)CNc1n[nH]c(=S)[nH]c1=O	x	x	2722*	95*	66*	48*	80*	61*	55*
CCN(CC)S(=O)(=O)c1ccc(OC)c(NC(=S)Nc2cccc(C)c2C)c1	1527	1755	1572	0	-3	-4	x	x	x
Cc1ccc2nc(N3C(=O)C(O)=C(C(=O)c4cc5ccccc5o4)C3c3cccs3)sc2c1 (configuration not stated)	x	x	1932	30*	14	30*	7	2	2
Cc1cc(N2C(=O)C(O)=C(C(=O)c3cccs3)C2c2cccc(O)c2)no1 (configuration not stated)	x	x	1443	-4	6	-2	x	x	x
CCn1c(=O)cc(SCC(=O)NCc2ccccn2)c2ccccc21	x	x	1908	18	26*	20*	27*	17	18
Cc1cccc[n+]1C1C(c2ccccc2)C(C#N)=C(C(=C=[N-])C#N)NC1(O)C1CC1 (configuration not stated)	x	x	2096*	29*	26*	15	30*	20*	19
CCCCn1c(=S)[nH]c2c(oc3ccc(Cl)cc32)c1=O	x	x	1792	18	17	22*	12	5	11
Cc1cc(NN)nc2ccc(Cl)cc12	1468	1871	1645	1	0	0	x	x	x
O=C(Nc1ccccc1Cl)c1cccc(NS(=O)(=O)c2ccccc2)c1	x	x	1394	-7	-3	-2	x	x	x
Cc1ccc(CN2C(=O)C3CCCN3c3ccc(C#N)cc32)cc1 (configuration not stated)	x	x	1578	29*	16	7	12	14	8
O=C(CSc1ncnc2c1oc1ccccc12)OCc1ccccc1	x	x	2399*	42*	55*	46*	41*	34*	29*
CCNC(=O)c1ccccc1SCc1ccccc1	1473	1740	1479	1	2	-3	x	x	x
COc1ccc(/C=C2/C(=O)N(Cc3ccccc3)N=C2C)cc1	1500	1736	1595	4	0	1	x	x	x
O=[N+]([O-])c1ccc(N/N=C/c2c[nH]c3ccccc23)cc1	x	x	1738	6	12	-1	x	x	x
COc1ccc(NC(=O)c2sc(=S)[nH]c2N)cc1	x	x	1621	28*	4	16	12	11	7
CC1CCCCN1C(=O)Nc1cccc(C(F)(F)F)c1 (configuration not stated)	1831	2319*	1781	6	5	13	x	x	x
N#Cc1c(-c2ccco2)nc(SCc2ccc(F)cc2)[nH]c1=O	x	x	2187*	39*	45*	20*	24*	15	16
O=C(NNC(=O)C(O)(c1ccccc1)c1ccccc1)C1CC1	1648	1911	1579	-1	-3	8	x	x	x
CCc1cc(=O)oc2cc(C)cc(O)c12	x	x	2296*	50*	42*	37*	40*	27*	27*
CCN(CC)S(=O)(=O)c1cccc(NC(=O)CSc2nnc(N)s2)c1	1488	1951	1488	6	-1	0	x	x	x
SMILES	SRC3 TRFRET art	SRC1 TRFRET art	SRC2 TRFRET art	PPARg SRC-3 ag	PPARg SRC2 recr	PPARg SRC-1 ag	PPARg SRC2 ag	PPARg SRC1 conf	PPARg SRC3 ag
COc1ccccc1NC(=O)CSc1ncnc2c1oc1ccccc12	x	x	1618	13	2	-5	x	x	x
COC(=O)c1c(NC(=S)Nc2ccccc2Cl)sc(C)c1C	x	x	2012*	38*	31*	22*	31*	24*	19
O=C(CCNC(=O)c1ccc([N+](=O)[O-])cc1)Nc1ccc(N2CCOCC2)cc1N1CCOCC1	1672	2042	1732	-3	5	4	x	x	x
C=CCn1c(SCC(=O)c2c(C)[nH]c3ccccc23)nnc1-c1ccncc1	1409	1880	1383	3	3	-6	x	x	x
CCN1CCN(C(=O)CSc2cc(=O)n(C)c3ccccc23)CC1	2490*	2968*	2412*	21	9	33*	29*	19	20
Cc1noc2ncnc(Oc3ccc(Cl)cc3Cl)c12	1603	1723	1554	5	-2	8	x	x	x
COc1ccccc1NS(=O)(=O)c1cccc(NC(=O)c2sc3ccccc3c2Cl)c1	2458*	2434*	2161*	8	17	22*	13	10	4
COc1ccc(C2CC(c3cccs3)=NN2C(=O)COC(=O)C2CCCCC2)cc1OC (configuration not stated)	1612	2074	1638	6	9	3	x	x	x
CCOc1ccccc1NC(=O)CSc1ncnc2c1oc1ccccc12	x	x	1627	0	6	11	x	x	x
Cn1c(=Nc2ccc(N3CCOCC3)cc2)ccc2ccccc21	x	x	1413	-6	-5	-3	x	x	x
CCOC(=O)CCC(NC(=O)c1ccc(NCN2C(=O)c3ccccc3C2=O)cc1)C(=O)OCC (configuration not stated)	x	x	1572	22	10	29*	14	28*	21
CCn1c(=O)cc(SCC(=O)NCc2ccco2)c2ccccc21	x	x	1824	30*	33*	22*	27*	18	16
Cc1cc(N2C(=O)C(O)=C(C(=O)c3ccc(C)o3)C2c2cccs2)no1 (configuration not stated)	x	x	2253*	45*	37*	35*	19	13	13
CCn1c(=O)cc(SCC(=O)N(C)Cc2ccccc2)c2ccccc21	x	x	2336*	34*	47*	32*	42*	28*	27*
O=C1NN(c2ccccc2)C(=O)/C1=C/c1ccc(Sc2cccc3ccccc23)o1	2511*	2739*	2448*	18	39*	30*	25*	19	19
COc1ccc(-n2ncc3c(NC(C)C)ncnc32)cc1	x	x	1605	8	6	19*	6	4	1
CN(Cc1cccs1)C(=O)/C=C/c1ccccc1[N+](=O)[O-]	1547	1853	1570	0	3	-1	x	x	x
COC(=O)c1c(C)[nH]c(C(=O)C(C)Sc2nnc(-c3cc(OC)c(OC)c(OC)c3)o2)c1C (configuration not stated)	x	x	1724	13	4	27*	24*	25*	17
COC(=O)c1ccc(C(=O)OC)c(NC(=O)C(C)(C)C)c1	1496	3181*	1765	0	9	46*	x	x	x
